# Assay results: ChEMBL document CHEMBL1961873, “Compounds: GSK PKIS; Assays: Nanosyn kinase panel” (2012)
# Columns and labels:
# [1] = target: Leukocyte tyrosine kinase receptor (Homo sapiens) (UniProt P29376); conditions: at 1 µM;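 also: each value is the mean inhibition of LTK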
# [2] = target: Tyrosine-protein kinase Lyn (Homo sapiens) (UniProt P07948); conditions: at 0.1 µM
# [3] = target: Tyrosine-protein kinase Lyn (Homo sapiens) (UniProt P07948); conditions: at 1 µM
# [4] = target: Tyrosine-protein kinase Lyn (Homo sapiens) (UniProt P07948); conditions: at 0.1 µM; remark: listed apart in the source
# [5] = target: Tyrosine-protein kinase Lyn (Homo sapiens) (UniProt P07948); conditions: at 1 µM; remark: listed apart in the source
# [6] = target: T1, Tyrosine-protein kinase Mer (Homo sapiens) (UniProt Q12866); conditions: at 0.1 µM
# T1 sequence (whole entry): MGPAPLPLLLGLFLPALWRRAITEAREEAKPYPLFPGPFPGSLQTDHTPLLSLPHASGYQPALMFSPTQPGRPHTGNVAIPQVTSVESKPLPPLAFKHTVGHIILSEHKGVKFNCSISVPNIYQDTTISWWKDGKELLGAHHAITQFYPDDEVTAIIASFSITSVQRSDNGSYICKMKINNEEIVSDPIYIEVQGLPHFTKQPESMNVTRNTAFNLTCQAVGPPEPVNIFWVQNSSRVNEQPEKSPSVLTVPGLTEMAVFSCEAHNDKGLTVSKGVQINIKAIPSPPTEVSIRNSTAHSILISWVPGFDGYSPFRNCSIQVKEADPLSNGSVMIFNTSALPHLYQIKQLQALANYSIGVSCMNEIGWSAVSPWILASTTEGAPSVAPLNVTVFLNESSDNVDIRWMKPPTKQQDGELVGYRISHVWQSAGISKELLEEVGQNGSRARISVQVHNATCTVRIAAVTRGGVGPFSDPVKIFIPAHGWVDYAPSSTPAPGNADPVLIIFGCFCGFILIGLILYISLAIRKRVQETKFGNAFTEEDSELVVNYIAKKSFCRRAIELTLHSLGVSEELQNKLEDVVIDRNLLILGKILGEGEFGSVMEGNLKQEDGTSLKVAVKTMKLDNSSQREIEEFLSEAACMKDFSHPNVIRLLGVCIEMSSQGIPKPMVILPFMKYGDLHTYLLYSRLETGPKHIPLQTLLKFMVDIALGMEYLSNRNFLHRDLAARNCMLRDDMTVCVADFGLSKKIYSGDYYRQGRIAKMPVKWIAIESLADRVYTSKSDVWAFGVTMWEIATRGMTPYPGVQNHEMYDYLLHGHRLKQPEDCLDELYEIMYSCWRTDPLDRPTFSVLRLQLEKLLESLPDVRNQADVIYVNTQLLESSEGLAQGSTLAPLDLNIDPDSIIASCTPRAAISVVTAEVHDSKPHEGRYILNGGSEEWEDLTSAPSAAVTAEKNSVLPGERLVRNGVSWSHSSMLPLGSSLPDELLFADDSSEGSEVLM
# [7] = target: T1, Tyrosine-protein kinase Mer (Homo sapiens); conditions: at 1 µM
# [8] = target: Hepatocyte growth factor receptor (Homo sapiens) (UniProt P08581); conditions: at 0.1 µM
# [9] = target: Hepatocyte growth factor receptor (Homo sapiens) (UniProt P08581); conditions: at 1 µM
# [10] = target: T2, Muscle, skeletal receptor tyrosine-protein kinase (Homo sapiens) (UniProt O15146); conditions: at 0.1 µM
# T2 sequence (whole entry): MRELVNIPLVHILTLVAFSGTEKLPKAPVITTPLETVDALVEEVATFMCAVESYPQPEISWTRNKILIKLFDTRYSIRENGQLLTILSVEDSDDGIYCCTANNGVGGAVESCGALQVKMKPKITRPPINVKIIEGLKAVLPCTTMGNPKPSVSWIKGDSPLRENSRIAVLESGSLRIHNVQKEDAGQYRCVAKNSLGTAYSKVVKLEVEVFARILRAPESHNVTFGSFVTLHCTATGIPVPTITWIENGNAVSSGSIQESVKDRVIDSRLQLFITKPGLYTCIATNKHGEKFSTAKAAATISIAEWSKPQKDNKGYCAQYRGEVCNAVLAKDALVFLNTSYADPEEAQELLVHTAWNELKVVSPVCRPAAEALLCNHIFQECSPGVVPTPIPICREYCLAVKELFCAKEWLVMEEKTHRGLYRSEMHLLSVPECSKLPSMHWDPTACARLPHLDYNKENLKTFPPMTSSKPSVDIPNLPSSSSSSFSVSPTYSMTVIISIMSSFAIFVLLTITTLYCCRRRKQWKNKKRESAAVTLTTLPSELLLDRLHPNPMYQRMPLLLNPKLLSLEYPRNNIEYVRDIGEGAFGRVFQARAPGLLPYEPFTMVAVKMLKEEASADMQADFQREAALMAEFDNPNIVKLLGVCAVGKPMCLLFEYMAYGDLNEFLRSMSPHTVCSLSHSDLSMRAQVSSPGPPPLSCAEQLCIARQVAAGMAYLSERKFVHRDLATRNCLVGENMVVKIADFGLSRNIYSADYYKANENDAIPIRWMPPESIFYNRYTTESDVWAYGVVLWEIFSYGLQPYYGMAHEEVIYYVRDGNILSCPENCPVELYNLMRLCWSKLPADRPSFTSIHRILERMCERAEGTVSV
# [11] = target: T2, Muscle, skeletal receptor tyrosine-protein kinase (Homo sapiens); conditions: at 1 µM
# [12] = target: Platelet-derived growth factor receptor alpha (Homo sapiens) (UniProt P16234); conditions: at 0.1 µM
# Chain of Platelet-derived growth factor receptor alpha (Homo sapiens) (P16234 whole entry): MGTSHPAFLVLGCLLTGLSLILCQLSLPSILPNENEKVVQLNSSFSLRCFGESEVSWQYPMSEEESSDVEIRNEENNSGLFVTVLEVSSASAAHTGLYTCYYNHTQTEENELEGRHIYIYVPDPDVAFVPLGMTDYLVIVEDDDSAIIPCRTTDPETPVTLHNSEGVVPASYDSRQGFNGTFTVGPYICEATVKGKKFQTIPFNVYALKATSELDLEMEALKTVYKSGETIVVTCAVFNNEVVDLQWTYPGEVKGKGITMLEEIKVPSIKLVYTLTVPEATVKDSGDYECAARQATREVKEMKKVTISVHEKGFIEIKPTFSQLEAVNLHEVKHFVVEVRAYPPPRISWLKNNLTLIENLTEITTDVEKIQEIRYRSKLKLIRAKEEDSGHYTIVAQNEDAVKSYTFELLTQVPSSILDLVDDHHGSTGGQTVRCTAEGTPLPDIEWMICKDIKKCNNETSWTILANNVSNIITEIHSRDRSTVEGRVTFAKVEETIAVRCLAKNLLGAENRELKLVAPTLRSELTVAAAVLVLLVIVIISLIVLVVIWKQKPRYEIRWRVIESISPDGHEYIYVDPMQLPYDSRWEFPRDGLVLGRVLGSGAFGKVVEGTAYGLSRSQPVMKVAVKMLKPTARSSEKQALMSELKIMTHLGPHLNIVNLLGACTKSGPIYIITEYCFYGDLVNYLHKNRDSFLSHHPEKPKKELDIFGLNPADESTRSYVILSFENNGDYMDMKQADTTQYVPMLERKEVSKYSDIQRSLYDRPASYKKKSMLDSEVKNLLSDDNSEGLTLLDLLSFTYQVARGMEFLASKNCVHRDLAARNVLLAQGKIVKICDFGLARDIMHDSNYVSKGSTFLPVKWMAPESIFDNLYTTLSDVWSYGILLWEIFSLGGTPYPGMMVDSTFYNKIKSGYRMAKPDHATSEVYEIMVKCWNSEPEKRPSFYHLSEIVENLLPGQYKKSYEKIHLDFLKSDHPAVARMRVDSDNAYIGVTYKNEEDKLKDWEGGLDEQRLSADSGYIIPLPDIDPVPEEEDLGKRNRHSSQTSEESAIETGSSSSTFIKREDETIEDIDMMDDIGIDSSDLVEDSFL
# [13] = target: Platelet-derived growth factor receptor alpha (Homo sapiens) (UniProt P16234); conditions: at 1 µM
# [14] = tested on: Platelet-derived growth factor receptor alpha (Homo sapiens), P16234 [D842V]; conditions: at 0.1 µM
# [15] = tested on: Platelet-derived growth factor receptor alpha (Homo sapiens), P16234 [D842V]; conditions: at 1 µM
# [16] = tested on: Platelet-derived growth factor receptor alpha (Homo sapiens), P16234 [T674I]; conditions: at 0.1 µM
# [17] = tested on: Platelet-derived growth factor receptor alpha (Homo sapiens), P16234 [T674I]; conditions: at 1 µM
# [18] = tested on: Platelet-derived growth factor receptor alpha (Homo sapiens), P16234 [V561D]; conditions: at 0.1 µM
# Chain of Platelet-derived growth factor receptor alpha (Homo sapiens), P16234 [V561D] (P16234 whole entry V561D): as the sequence (P16234 whole entry) above, with V561D counted along it
# [19] = tested on: Platelet-derived growth factor receptor alpha (Homo sapiens), P16234 [V561D]; conditions: at 1 µM
# [20] = target: Platelet-derived growth factor receptor beta (Homo sapiens) (UniProt P09619); conditions: at 0.1 µM;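 also: reported value is the mean percent inhibition of the kinase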
# Chain of Platelet-derived growth factor receptor beta (Homo sapiens) (P09619 whole entry): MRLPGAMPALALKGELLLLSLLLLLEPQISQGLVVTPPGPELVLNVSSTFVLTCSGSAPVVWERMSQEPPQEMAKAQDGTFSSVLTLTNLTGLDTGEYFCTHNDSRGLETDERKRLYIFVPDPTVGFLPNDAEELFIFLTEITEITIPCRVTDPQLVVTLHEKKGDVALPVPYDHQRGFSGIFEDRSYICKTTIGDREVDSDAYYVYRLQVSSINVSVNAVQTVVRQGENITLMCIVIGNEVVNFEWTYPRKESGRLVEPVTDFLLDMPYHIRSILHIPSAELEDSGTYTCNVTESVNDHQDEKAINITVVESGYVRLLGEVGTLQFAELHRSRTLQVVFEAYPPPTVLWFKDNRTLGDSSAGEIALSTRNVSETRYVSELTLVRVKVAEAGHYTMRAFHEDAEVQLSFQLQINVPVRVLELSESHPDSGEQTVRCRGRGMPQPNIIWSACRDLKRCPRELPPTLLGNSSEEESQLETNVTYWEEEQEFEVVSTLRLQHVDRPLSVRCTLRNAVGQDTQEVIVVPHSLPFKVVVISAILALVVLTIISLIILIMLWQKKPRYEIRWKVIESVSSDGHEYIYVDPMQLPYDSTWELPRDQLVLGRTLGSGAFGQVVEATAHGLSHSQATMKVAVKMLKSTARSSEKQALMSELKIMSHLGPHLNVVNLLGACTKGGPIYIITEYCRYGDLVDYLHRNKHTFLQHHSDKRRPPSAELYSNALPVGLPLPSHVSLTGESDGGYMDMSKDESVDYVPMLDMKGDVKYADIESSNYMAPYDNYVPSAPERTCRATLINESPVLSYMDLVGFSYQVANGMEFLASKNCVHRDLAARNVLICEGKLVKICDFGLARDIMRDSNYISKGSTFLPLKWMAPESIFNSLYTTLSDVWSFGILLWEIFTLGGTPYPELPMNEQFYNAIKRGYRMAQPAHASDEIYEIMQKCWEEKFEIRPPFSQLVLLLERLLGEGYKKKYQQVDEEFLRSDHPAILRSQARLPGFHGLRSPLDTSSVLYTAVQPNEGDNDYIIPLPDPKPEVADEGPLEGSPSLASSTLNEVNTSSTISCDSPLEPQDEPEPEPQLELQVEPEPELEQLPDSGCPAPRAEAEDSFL
# Chain of Leukocyte tyrosine kinase receptor (Homo sapiens) (P29376 whole entry): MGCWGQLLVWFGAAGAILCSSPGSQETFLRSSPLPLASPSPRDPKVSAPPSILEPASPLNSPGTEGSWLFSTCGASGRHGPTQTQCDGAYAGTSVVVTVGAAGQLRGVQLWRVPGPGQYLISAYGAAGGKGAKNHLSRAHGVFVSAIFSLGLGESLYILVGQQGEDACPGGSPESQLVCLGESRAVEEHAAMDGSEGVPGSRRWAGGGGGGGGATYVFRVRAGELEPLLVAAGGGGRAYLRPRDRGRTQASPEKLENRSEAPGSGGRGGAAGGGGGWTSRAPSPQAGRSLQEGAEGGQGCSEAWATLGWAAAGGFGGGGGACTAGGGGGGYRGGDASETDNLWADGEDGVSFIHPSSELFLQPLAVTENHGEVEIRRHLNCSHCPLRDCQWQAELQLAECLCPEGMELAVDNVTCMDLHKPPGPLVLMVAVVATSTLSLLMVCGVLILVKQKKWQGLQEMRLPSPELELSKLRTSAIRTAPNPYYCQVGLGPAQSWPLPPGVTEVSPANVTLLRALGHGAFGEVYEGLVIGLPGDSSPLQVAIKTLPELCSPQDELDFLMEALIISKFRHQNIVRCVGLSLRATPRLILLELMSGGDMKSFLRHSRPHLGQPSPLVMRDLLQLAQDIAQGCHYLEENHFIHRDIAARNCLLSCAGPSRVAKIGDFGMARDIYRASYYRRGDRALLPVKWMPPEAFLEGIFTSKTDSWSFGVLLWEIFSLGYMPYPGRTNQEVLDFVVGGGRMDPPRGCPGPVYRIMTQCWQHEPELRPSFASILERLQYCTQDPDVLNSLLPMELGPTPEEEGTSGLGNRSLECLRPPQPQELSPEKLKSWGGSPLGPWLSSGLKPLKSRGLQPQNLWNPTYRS
# Chain of Tyrosine-protein kinase Lyn (Homo sapiens) (P07948 2-512 limits assumed): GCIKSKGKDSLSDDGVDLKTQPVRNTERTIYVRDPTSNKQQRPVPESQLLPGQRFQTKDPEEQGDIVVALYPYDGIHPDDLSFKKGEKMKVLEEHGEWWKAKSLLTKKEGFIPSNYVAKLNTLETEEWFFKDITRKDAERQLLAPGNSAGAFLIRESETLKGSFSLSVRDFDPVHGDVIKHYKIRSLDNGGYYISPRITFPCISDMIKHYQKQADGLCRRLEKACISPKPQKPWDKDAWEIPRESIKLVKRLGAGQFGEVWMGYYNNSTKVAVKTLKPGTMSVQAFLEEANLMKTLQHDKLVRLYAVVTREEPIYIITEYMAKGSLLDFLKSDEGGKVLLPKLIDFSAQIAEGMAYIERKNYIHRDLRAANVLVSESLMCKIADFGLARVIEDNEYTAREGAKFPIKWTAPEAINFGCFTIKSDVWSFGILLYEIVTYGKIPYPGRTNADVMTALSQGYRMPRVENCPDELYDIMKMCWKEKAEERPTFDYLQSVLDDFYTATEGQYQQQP
Structure (SMILES),inhibition [1] [%],inhibition [2] [%],inhibition [3] [%],inhibition [4] [%],inhibition [5] [%],inhibition [6] [%],inhibition [7] [%],inhibition [8] [%],inhibition [9] [%],inhibition [10] [%],inhibition [11] [%],inhibition [12] [%],inhibition [13] [%],inhibition [14] [%],inhibition [15] [%],inhibition [16] [%],inhibition [17] [%],inhibition [18] [%],inhibition [19] [%],inhibition [20] [%]
O=C1Nc2ccc(-c3cccnc3)cc2C1=Cc1cc(Br)c(O)c(Br)c1,23,2.95,11.1,1.54,9.06,1.25,2.23,2.89,5.75,3.42,5.67,10.2,20.2,4.65,12.5,5.16,5.71,5.57,23.6,1.45
Cc1ccc2c(-c3ccnc(Nc4ccc5c(c4)OCCO5)n3)c(-c3ccc(C(F)(F)F)cc3)nn2n1,1.95,2.2,6.17,1.57,4.82,-0.17,0.27,6.93,1.74,-0.62,-5.36,3.02,9.11,2.16,3.64,2.93,2.96,1.97,4.53,2.08
CC(C)c1ccc2c(c1)NC(=O)/C2=N/Nc1ccc(S(N)(=O)=O)cc1,0.89,3.02,12.2,2.61,10.5,0.63,1.96,0.7,1.76,-0.51,3.81,6.3,34.2,1.62,17.2,6.18,48.9,21.5,52.3,4.34
Cc1ccc(C(=O)NC2CC2)cc1-c1ccc2[nH]ncc2c1,-2.27,-2.45,-0.16,-2.22,-0.48,-1.71,1.57,-0.6,-1.74,0.78,2.51,2.1,13.4,1.95,4.58,1.44,2.76,3.49,13.8,1.82
Cc1ccc2c(c1)/C(=N/Nc1ccc(S(N)(=O)=O)cc1)C(=O)N2,1,0.12,4.93,0.75,4.77,-1.4,1.27,1.07,4.08,2.69,16.2,12.2,37.7,2.85,13.1,11.5,70.2,21.8,52.3,8.12
C[C@@H](Oc1cc(-n2cnc3ccc(OCC4CCN(C)CC4)cc32)sc1C(N)=O)c1ccccc1C(F)(F)F,3.18,1.14,18.9,1.52,16.5,-0.95,6.99,2.85,9.84,41.3,76,25.1,69.4,18.1,65.6,4.88,46,17.7,66.2,56.3
NC(=O)c1cccc(Nc2nccc(Nc3cccc(F)c3)n2)c1,6.92,3.6,36.1,2.42,30.6,0.08,4.99,7.98,9.64,0.8,7.74,7.13,43.4,1.84,33.6,0.83,5.92,6.64,46,11.5
COC(=O)c1ccc2c(c1)C(=Cc1cc(Br)c(O)c(Br)c1)C(=O)N2,34,3.81,17.1,2.84,12.9,1.09,2.17,2.4,8.25,3,8.06,5.39,16.1,2.33,12.2,1.96,3.91,4.32,12.3,1.55
COC(=O)c1cncc(/C=C/c2c(C)cc(O)cc2C)c1,4.87,12.3,46.2,7.81,41.9,0.09,2.53,1.79,11.5,2.48,3.88,14.8,42.8,0.7,7.7,3.58,6.85,27,54.8,9.77
CCS(=O)(=O)c1ccc(OC)c(Nc2ncc(-c3cccc(OC)c3)o2)c1,3.16,20.2,68.2,15.9,63.6,2.42,7.73,-0.79,2.24,4.87,–,23.5,58.4,10.9,55.3,4.09,10.2,19.6,68.7,43.7
CCn1c(-c2nonc2N)nc2c(C#CC(C)(C)O)nc(OCCNC)cc21,4.95,5.06,5.53,2.97,3.02,2.03,2.24,4.48,0.4,1.71,3.32,3.73,16.3,5.07,17.5,2.61,14.2,3.69,11.1,3.31
